Results filed as inconclusive are left out. Calls of active or inactive are those of the source. How the source made its calls, unless noted: active means hit-call score of the fitted dose curve at least 0.9, where 1 is the maximum; inactive means score below 0.9.

Outcome and AC50 data for four molecules are collected here from PubChem BioAssay (EPA / NIEHS).

Assay [1] has as its target Glucocorticoid receptor (Homo sapiens) (UniProt P04150). In words: ATG_GR_TRANS: Attagene TRANS-FACTORIAL HepG2 Assay for human Glucocorticoid Receptor (GR) (AID 2282978; active means hit-call score of the fitted dose curve at least 0.9, where 1 is the maximum;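 further: activators score as hits since higher reporter transcript over DMSO is fitted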). The following applies: HepG2 Attagene TRANS GR reporter, mRNA transcription. The gist of the method: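 In this trans-factorial format, exogenous NR-GAL4 chimeric proteins in transfected HepG2 cells regulate GAL4-UAS reporter transcription. After 24 h treatment, reporter mRNA induction relative to DMSO is read by RT-PCR and capillary electrophoresis.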

For assay [2], the target named is Bile acid receptor (Homo sapiens) (UniProt Q96RI1). In words: ATG_FXR_TRANS: Attagene TRANS-FACTORIAL HepG2 Assay for Farnesoid X Receptor (FXR) (AID 2282979; active means hit-call score of the fitted dose curve at least 0.9, where 1 is the maximum;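 further: hits raise reporter mRNA above DMSO so AC50 marks FXR activation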). The following applies: HepG2 Attagene TRANS FXR-GAL4 reporter transcription. The gist of the method: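 HepG2 cells transiently transfected with reporter constructs in which a chimeric FXR-GAL4 protein drives a GAL4-UAS reporter; 24 h compound exposure. Reporter mRNA measured by RT-PCR, FAM labelling, HpaI digestion and capillary electrophoresis; gain-of-signal versus DMSO.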
Sequence of Bile acid receptor (Homo sapiens) (Q96RI1 whole entry, looked up, the tested form may be a part): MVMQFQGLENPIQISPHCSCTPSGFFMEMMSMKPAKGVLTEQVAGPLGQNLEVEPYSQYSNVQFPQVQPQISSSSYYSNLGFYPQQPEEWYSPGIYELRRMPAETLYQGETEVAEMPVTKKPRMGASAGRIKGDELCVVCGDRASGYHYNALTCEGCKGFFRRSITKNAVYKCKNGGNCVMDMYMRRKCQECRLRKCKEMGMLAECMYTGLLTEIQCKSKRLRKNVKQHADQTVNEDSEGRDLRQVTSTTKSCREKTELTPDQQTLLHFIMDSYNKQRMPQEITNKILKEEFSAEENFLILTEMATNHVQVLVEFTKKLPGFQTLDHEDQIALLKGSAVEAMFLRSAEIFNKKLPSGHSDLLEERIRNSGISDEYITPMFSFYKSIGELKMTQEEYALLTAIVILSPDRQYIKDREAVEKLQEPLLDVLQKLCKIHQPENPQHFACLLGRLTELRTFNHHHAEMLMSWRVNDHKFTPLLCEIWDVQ

Assay [3] addresses Oxysterols receptor LXR-alpha (Homo sapiens) (UniProt Q13133). In words: ATG_LXRa_TRANS: Attagene TRANS-FACTORIAL HepG2 Assay for human Liver X Receptor alpha (LXRa) (AID 2282980; active means hit-call score of the fitted dose curve at least 0.9, where 1 is the maximum). The following applies: HepG2 Attagene TRANS reporter, LXRa transactivation. The gist of the method:
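HepG2 cells were transiently transfected with multiplexed reporter units driven by chimeric LXRa–GAL4 fusion proteins, then dosed for 24 h. Reporter mRNA was quantified by RT-PCR, fluorescent labelling and capillary electrophoresis; gain of signal fitted against DMSO baseline.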

The target of assay [4] is Hepatocyte nuclear factor 4-alpha (Homo sapiens) (UniProt P41235). In words: ATG_HNF4a_TRANS: Attagene TRANS-FACTORIAL HepG2 Assay for human Hepatocyte Nuclear Factor 4 alpha (HNF4a) (AID 2282982; active means hit-call score of the fitted dose curve at least 0.9, where 1 is the maximum). The following applies: HepG2 HNF4a transactivation reporter, mRNA readout. The gist of the method:
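Cells used were human HepG2, transiently carrying GAL4-UAS reporter units read out against exogenous NR-GAL4 chimeras. Reporter transcript levels after 24 h dosing were quantified by fluorescent RT-PCR and capillary electrophoresis.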

Assay [5] can be described thus: ATG_M_06_TRANS: Attagene TRANS-FACTORIAL HepG2 Assay for M06 Transcription Factor (Internal Marker) (AID 2282983; active means hit-call score of the fitted dose curve at least 0.9, where 1 is the maximum). The following applies: HepG2 Attagene TRANS M06 internal marker reporter. The gist of the method: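 HepG2 cells transiently transfected with multiplexed GAL4-UAS reporter transcription units; after 24 h compound exposure, reporter mRNA measured by RT-PCR, FAM-labelled primer extension, HpaI digestion and capillary electrophoresis. Gain-of-signal fitted versus DMSO baseline; background control readout.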

Assay [6] addresses Transcriptional activator Myb (Homo sapiens) (UniProt P10242). In words: ATG_Myb_CIS: Attagene CIS-FACTORIAL HepG2 Assay for human Myeloblastosis (Myb) Proto-Oncogene Transcription Factor (AID 2282986). The following applies: HepG2 Attagene CIS-FACTORIAL Myb reporter transcription; actives raise or lower the signal. The gist of the method: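 Steps: transfect HepG2 with cis-regulated reporter units; dose with chemical for 24 h; isolate RNA, reverse-transcribe, PCR-amplify and FAM-label reporter sequences; digest with HpaI; resolve by capillary electrophoresis. Activity fitted in both directions relative to DMSO.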

For assay [7], the target named is Nuclear respiratory factor 1 (Homo sapiens) (UniProt Q16656). In words: ATG_NRF1_CIS: Attagene CIS-FACTORIAL HepG2 Assay for human Nuclear Respiratory Factor 1 (NRF1) Orphan Gene (AID 2282987). The following applies: HepG2 NRF1 cis-element reporter, Attagene multiplex; actives raise or lower the signal. The gist of the method: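 Fluorescence intensity of labelled reporter cDNA fragments, resolved by capillary electrophoresis, served as readout for NRF1 cis-element activity. Transiently transfected HepG2 cells were dosed for 24 hours; activity in either direction was fitted against DMSO negative control.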
Sequence of Nuclear respiratory factor 1 (Homo sapiens) (Q16656 whole entry, looked up, the tested form may be a part): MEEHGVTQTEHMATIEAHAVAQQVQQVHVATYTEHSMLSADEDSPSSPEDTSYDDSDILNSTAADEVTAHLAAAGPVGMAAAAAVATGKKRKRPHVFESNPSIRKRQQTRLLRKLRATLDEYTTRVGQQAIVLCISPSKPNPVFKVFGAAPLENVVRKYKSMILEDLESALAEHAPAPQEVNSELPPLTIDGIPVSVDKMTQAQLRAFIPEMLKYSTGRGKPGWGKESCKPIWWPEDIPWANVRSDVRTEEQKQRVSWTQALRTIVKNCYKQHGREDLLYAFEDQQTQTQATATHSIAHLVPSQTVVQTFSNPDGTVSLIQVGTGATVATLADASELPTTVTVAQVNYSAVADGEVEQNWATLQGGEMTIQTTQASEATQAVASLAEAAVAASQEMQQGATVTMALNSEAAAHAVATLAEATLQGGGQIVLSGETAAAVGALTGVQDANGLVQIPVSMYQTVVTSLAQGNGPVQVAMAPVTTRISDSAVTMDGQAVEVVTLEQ

The nature of assay [8]: ATG_NFI_CIS: Attagene CIS-FACTORIAL HepG2 Assay for human Nuclear Factor I (NFI) (AID 2282989). The following applies: HepG2 cis-regulatory reporter, NFI response element transcription; actives raise or lower the signal. The gist of the method:
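Endogenous TF activity in HepG2 cells transiently transfected with cis-element-driven multiplexed reporter units, read 24 h after dosing. Reporter mRNA quantified by RT-PCR, 6-FAM labelling, HpaI digestion and capillary electrophoresis; bidirectional fit versus DMSO.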

The target of assay [9] is Myc proto-oncogene protein (Homo sapiens) (UniProt P01106). In words: ATG_Myc_CIS: Attagene CIS-FACTORIAL HepG2 Assay for human Myelocytomatosis (Myc) Proto-Oncogene Transcription Factor (AID 2282990). The following applies: HepG2, Attagene cis-reporter transcription factor activity; actives raise or lower the signal. The gist of the method:
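HepG2 cells transiently transfected with multiple cis-promoter-driven reporter transcription units, so endogenous TF activity is read. After 24 h compound exposure, reporter mRNA was quantified by RT-PCR, 6-FAM labelling, HpaI digestion and capillary electrophoresis; bidirectional fit versus DMSO.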

A short description of assay [10]: ATG_NF_kB_CIS: Attagene CIS-FACTORIAL HepG2 Assay for human Nuclear Factor Kappa B (NF-kB) (AID 2282991). The following applies: HepG2 Attagene cis-factorial NF-kB reporter mRNA; actives raise or lower the signal. The gist of the method:
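Endogenous transcription factor activity in HepG2 was captured via cis-regulated reporter constructs; after 24 h dosing, reporter mRNA was reverse-transcribed, amplified, fluorescently labelled and sized by capillary electrophoresis, with activity fitted bidirectionally relative to DMSO.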

Assay [11] is described as follows: ATG_NRF2_ARE_CIS: Attagene CIS-FACTORIAL HepG2 Assay for human Nuclear Factor Erythroid 2 Related Factor 2 (NFR2) response to Antioxidant Response Elements (ARE) (AID 2282992).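 On AC50: reporter mRNA level measured by RT-PCR and capillary electrophoresis fluorescence.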 The following applies: HepG2 Attagene ARE/NRF2 reporter, transcription factor activity; actives raise or lower the signal. The gist of the method: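 HepG2 cells transiently transfected with multiplexed cis-element reporter constructs, 24 h after chemical dosing; reporter mRNA quantified by RT-PCR, fluorescent primer extension, HpaI digestion and capillary electrophoresis. Bidirectional fit relative to DMSO.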

The nature of assay [12]: ATG_Oct_MLP_CIS: Attagene CIS-FACTORIAL HepG2 Assay for human Octamer-Binding Transcription Factor (Oct) (AID 2282993). The following applies: HepG2 Attagene cis-factorial Oct reporter, mRNA; actives raise or lower the signal. The gist of the method: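 HepG2 cells transiently transfected with cis-element-driven reporter transcription units (endogenous TF activity); 24 h compound exposure. Reporter mRNA quantified by RT-PCR, 6-FAM labelling, HpaI digestion and capillary electrophoresis; bidirectional fit versus DMSO baseline.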

The target of assay [13] is Cellular tumor antigen p53 (Homo sapiens) (UniProt P04637). In words: ATG_p53_CIS: Attagene CIS-FACTORIAL HepG2 Assay for human p53 Transcription Factor (AID 2282994). The following applies: HepG2 p53 cis-element reporter, Attagene mRNA; actives raise or lower the signal. The gist of the method:
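HepG2 cells transiently transfected with cis-regulated multiple reporter transcription units, dosed 24 h. Reporter mRNA measured by RT-PCR, 6-FAM primer extension, HpaI digestion and capillary electrophoresis; bidirectional fit relative to DMSO.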

Assay [14] can be described thus: BSK_3C_TissueFactor: BioMAP Diversity Plus: 3C Assay for Tissue Factor Biomarker Activity (AID 2282997). The following applies: BioMAP 3C HUVEC, tissue factor biomarker readout; actives raise or lower the signal. The gist of the method: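 Primary human umbilical vein endothelial cells in the 3C system were exposed to test chemical for 24 h, then Tissue Factor measured by ELISA. Activity was fitted bidirectionally against DMSO as negative control and baseline.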

Assay [15] can be described thus: BSK_3C_uPAR: BioMAP Diversity Plus: 3C Assay for Urokinase-type plasminogen activator receptor (uPAR) Biomarker Activity (AID 2282998). The following applies: BioMAP 3C HUVEC, uPAR biomarker ELISA; actives raise or lower the signal. The gist of the method:
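Primary human umbilical vein endothelial cells, 3C system; surface uPAR measured by ELISA 24 h after dosing. Cytotoxicity via SRB total protein in parallel cultures; bidirectional fit against DMSO.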

A short description of assay [16]: BSK_3C_VCAM1: BioMAP Diversity Plus: 3C Assay for Vascular cell adhesion molecule 1 (VCAM1) Biomarker Activity (AID 2282999). The following applies: BioMAP 3C HUVEC, VCAM1 ELISA, cytokine-stimulated; actives raise or lower the signal. The gist of the method:
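Human umbilical vein endothelial cells were dosed with compound for 24 h, after which cell-surface VCAM-1 was quantified by ELISA. Bidirectional curve fitting used DMSO as negative control and activity baseline.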

A short description of assay [17]: ATG_M_32_TRANS: Attagene TRANS-FACTORIAL HepG2 Assay for M32 Transcription Factor (Internal Marker) (AID 2282984; active means hit-call score of the fitted dose curve at least 0.9, where 1 is the maximum). The following applies: HepG2 Attagene TRANS M32 internal marker reporter. The gist of the method: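 Human hepatoma HepG2, transient MRTU transfection, 24 h treatment. RNA → RT-PCR → fluorescent primer extension → HpaI digest (2 h, 37 C) → CE. Positive-direction fit vs DMSO.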

Assay [18] concerns the target Nuclear receptor subfamily 4 group A member 2 (Homo sapiens) (UniProt P43354). In words: ATG_NURR1_TRANS: Attagene TRANS-FACTORIAL HepG2 Assay for human Nuclear Receptor Related Protein 1 (NURR1) (AID 2282985; active means hit-call score of the fitted dose curve at least 0.9, where 1 is the maximum). The following applies: HepG2 Attagene TRANS reporter, mRNA readout. The gist of the method:
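After 24 h chemical dosing, total RNA from transiently transfected HepG2 cells was reverse-transcribed and reporter cDNA PCR-amplified, FAM-labelled and analysed by capillary electrophoresis. Activity fitted in positive direction, DMSO as negative control.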

Assay [19] in a line: BSK_4H_Eotaxin3: BioMAP Diversity Plus: 4H Assay for Eotaxin 3 Biomarker Activity (AID 2283000). The following applies: primary human endothelial cells (HUVEC); actives raise or lower the signal. The gist of the method: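 HUVEC, 24 h post-dose, ELISA for Eotaxin-3/CCL26. Gain or loss of signal fitted bidirectionally vs DMSO baseline.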

Sequence of Glucocorticoid receptor (Homo sapiens) (P04150 whole entry, looked up, the tested form may be a part): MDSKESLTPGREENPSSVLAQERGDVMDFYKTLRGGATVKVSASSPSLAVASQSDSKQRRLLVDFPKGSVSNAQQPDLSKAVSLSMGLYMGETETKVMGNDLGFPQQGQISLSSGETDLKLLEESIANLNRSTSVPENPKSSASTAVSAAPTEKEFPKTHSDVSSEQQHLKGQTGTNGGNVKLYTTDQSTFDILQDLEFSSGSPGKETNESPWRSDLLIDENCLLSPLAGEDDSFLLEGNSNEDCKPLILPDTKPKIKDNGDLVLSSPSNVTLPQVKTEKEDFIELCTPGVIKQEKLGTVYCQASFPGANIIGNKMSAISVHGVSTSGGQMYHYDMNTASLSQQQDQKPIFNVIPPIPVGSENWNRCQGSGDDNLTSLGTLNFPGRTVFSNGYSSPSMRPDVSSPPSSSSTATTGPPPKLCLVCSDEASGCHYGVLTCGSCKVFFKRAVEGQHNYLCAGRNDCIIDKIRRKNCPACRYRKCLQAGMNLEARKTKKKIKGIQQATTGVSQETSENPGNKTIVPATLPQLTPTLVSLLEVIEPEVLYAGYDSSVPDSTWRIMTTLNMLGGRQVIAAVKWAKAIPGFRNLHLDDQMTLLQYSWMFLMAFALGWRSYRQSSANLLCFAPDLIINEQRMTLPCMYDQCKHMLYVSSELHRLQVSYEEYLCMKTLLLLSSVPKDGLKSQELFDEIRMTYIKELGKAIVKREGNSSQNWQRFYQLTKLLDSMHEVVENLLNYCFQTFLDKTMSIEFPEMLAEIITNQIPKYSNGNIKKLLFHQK
Sequence of Cellular tumor antigen p53 (Homo sapiens) (P04637 whole entry, looked up): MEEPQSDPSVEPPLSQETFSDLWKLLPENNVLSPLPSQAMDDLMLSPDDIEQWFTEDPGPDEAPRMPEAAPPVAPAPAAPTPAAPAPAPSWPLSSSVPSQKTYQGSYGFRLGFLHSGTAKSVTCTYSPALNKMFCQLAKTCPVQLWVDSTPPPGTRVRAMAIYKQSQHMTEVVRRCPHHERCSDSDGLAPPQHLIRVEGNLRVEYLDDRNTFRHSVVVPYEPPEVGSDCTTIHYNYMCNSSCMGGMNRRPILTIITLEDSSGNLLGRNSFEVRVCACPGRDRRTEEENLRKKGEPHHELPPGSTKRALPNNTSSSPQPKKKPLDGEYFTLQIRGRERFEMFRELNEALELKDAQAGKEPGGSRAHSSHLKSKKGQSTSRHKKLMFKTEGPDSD
Sequence of Myc proto-oncogene protein (Homo sapiens) (P01106 whole entry, looked up): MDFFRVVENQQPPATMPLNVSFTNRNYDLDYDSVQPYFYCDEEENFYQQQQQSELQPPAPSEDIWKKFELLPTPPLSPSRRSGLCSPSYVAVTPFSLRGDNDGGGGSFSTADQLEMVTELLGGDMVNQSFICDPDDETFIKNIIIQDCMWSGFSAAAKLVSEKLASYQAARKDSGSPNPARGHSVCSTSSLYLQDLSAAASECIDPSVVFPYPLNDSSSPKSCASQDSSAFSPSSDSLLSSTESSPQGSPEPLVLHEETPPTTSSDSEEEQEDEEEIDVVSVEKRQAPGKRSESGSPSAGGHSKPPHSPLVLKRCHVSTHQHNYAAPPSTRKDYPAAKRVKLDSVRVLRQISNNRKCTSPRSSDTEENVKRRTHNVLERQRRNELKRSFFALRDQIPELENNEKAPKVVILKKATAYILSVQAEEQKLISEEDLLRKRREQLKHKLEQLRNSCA
Sequence of Transcriptional activator Myb (Homo sapiens) (P10242 whole entry, looked up): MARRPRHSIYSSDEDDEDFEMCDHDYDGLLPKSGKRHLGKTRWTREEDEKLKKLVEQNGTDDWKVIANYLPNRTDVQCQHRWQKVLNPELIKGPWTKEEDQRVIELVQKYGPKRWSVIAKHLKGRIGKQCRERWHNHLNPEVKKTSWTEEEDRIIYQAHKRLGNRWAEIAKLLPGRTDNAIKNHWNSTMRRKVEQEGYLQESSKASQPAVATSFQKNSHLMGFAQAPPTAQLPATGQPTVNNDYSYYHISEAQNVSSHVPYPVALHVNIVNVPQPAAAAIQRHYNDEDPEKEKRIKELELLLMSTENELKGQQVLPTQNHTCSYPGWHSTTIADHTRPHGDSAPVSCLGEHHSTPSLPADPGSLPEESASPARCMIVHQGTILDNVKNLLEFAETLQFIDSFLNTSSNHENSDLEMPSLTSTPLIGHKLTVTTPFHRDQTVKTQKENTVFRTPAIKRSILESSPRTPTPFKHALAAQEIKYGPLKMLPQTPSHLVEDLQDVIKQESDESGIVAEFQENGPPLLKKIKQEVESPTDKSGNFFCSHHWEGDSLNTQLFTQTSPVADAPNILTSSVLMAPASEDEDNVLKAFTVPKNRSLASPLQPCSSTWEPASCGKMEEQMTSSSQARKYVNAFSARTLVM
Sequence of Oxysterols receptor LXR-alpha (Homo sapiens) (Q13133 whole entry, looked up, the tested form may be a part): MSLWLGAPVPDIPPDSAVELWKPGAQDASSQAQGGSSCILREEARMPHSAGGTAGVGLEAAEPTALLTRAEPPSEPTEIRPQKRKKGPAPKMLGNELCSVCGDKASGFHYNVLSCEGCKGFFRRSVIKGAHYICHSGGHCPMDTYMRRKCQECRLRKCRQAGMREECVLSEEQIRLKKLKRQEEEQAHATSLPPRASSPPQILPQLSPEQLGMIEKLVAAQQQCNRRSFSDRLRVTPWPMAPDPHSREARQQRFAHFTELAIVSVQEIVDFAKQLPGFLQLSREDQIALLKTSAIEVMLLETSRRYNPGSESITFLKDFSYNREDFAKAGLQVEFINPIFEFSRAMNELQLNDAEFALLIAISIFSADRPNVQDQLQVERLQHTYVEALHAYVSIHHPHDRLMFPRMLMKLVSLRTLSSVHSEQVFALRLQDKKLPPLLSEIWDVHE
Sequence of Hepatocyte nuclear factor 4-alpha (Homo sapiens) (P41235 whole entry, looked up, the tested form may be a part): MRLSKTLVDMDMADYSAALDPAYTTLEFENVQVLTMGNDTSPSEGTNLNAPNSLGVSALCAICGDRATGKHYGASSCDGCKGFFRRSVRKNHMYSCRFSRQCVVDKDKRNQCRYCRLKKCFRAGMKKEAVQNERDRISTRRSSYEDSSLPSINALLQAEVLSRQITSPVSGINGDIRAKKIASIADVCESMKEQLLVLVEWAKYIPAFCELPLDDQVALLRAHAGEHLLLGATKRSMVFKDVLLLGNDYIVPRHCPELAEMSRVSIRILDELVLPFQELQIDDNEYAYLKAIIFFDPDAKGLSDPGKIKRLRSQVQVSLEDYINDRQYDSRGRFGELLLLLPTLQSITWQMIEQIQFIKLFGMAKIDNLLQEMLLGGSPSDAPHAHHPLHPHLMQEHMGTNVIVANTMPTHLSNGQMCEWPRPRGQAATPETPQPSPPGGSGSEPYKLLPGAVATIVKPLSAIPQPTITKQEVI
Sequence of Nuclear receptor subfamily 4 group A member 2 (Homo sapiens) (P43354 whole entry, looked up): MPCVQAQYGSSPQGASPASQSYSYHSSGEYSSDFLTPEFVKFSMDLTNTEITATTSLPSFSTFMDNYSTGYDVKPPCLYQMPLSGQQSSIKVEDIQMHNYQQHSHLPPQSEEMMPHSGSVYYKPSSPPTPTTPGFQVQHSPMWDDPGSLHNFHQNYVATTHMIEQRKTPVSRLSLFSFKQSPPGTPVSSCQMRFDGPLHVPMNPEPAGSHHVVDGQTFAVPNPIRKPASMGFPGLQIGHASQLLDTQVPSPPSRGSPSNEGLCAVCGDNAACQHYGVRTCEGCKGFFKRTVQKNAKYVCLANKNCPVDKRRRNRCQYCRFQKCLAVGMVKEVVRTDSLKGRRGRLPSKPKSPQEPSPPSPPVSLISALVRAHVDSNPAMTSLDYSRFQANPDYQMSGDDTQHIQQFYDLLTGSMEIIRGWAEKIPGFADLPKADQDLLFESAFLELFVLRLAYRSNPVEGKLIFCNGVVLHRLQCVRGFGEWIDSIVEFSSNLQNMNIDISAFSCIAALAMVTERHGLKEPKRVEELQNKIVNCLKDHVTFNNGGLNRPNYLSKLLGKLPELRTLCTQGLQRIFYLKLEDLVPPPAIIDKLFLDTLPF

Regarding `CC(O)C#N` (stereo not drawn), the call in assay [1], in [2], in assay [3], in [4], in assay [5] and in assay [6] was inactive. The result in assay [7], in assay [8], in assay [9], in assay [10], in [11] and in [12] was inactive. The molecule was called inactive in assay [13].

In the case of `CCCCC(CC)COC(=O)c1c(Br)c(Br)c(Br)c(Br)c1C(=O)OCC(CC)CCCC` (stereo not drawn), the AC50 in assay [1] was 14.1 µM (active). Moreover, the call in assay [2], in [3], in assay [5], in [6], in [7] and in assay [8] was inactive. The molecule was classed as inactive in assay [9], in [10], in [11], in assay [12], in assay [13] and in [14]. Besides, the outcome in assay [15] and in assay [16] was inactive.

As for `Cc1ccc2c(c1N)C(=O)c1ccccc1C2=O`, the molecule was called inactive in assay [1], in assay [2], in assay [3], in assay [4], in assay [17] and in assay [18]. Also, the molecule was called inactive in [6], in assay [7], in [8], in [9], in assay [12] and in assay [13]. Also, the outcome in assay [16] was inactive. Besides, the AC50 is 25.4 µM (active) in [10]; 42.4 µM (active) in [11]; 20 µM (active) in assay [14]; 3.89 µM (active) in [15]; 9.4 µM (active) in assay [19].

With `O=C(CBr)OCc1ccccc1`, the molecule was called inactive in [1], in [2], in assay [3], in assay [5], in assay [6] and in assay [7]. Besides, the result in assay [8], in assay [9], in assay [10], in assay [12] and in assay [13] was inactive. In addition, the AC50 in assay [11] is 67.8 µM (active).
